Experimental data from PubChem BioAssay (NCI).
About 83,000 compounds went through this panel and 20% of them were active in at least one assay; those are over-represented in the sample as a whole.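 48-hour exposure, single concentration, 96-well plates; percent growth endpoint where 0 means no net growth. Active: below 10.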 A number with no mark means an inactive call. The source made the active and inactive calls.

What was measured:
Experiment in all cases: NCI-60 one-dose screen, 48 h (100 = growth as untreated, 0 = no growth, -100 = all killed)
Conditions in all cases: 10 µM unless noted
NCI-H23 lung = system: NCI-H23 lung
NCI-H226 lung = system: NCI-H226 lung
NCI-H322M lung = system: NCI-H322M lung
HOP-62 NSCLC = system: HOP-62 NSCLC
NCI-H460 lung = system: NCI-H460 lung
HOP-92 NSCLC = system: HOP-92 NSCLC
NCI-H522 lung = system: NCI-H522 lung
A549/ATCC NSCLC = system: A549/ATCC NSCLC
786-0 renal = system: 786-0 renal
COLO 205 colon = system: COLO 205 colon
DU-145 prostate = system: DU-145 prostate
K-562 leukemia = system: K-562 leukemia
MALME-3M melanoma = system: MALME-3M melanoma
MDA-MB-231 breast = system: MDA-MB-231 breast
SF-268 CNS = system: SF-268 CNS
SF-295 CNS = system: SF-295 CNS
SF-539 CNS = system: SF-539 CNS
UACC-257 melanoma = system: UACC-257 melanoma
RXF 393 renal = system: RXF 393 renal

Row | Structure (SMILES) | growth (NCI-H23 lung) | growth (NCI-H226 lung) | growth (NCI-H322M lung) | growth (HOP-62 NSCLC) | growth (NCI-H460 lung) | growth (HOP-92 NSCLC) | growth (NCI-H522 lung) | growth (A549/ATCC NSCLC) | growth (786-0 renal) | growth (COLO 205 colon) | growth (DU-145 prostate) | growth (K-562 leukemia) | growth (MALME-3M melanoma) | growth (MDA-MB-231 breast) | growth (SF-268 CNS) | growth (SF-295 CNS) | growth (SF-539 CNS) | growth (UACC-257 melanoma) | growth (RXF 393 renal) [%]
1 | C=C1C(=O)O[C@H]2[C@H]1CC/C(COC(=O)/C=C\C(=O)NCc1ccc(Cn3c(=O)sn(CCCC)c3=O)cc1)=C\CC[C@@]1(C)O[C@@H]21 | -61.4% (active) | -70.4% (active) | 35.4% | -35.7% (active) | -54.3% (active) | -67.7% (active) | -44.5% (active) | 0.708% (active) | -76.8% (active) | -51.2% (active) | -95.5% (active) | 0.287% (active) | -93.3% (active) | -84.4% (active) | -64.4% (active) | 65.1% | -98.9% (active) | -52.8% (active) | –
2 | C/C(Cc1ccc(Cl)cc1)=C(/c1ccc(Cl)cc1)c1ccc(OCCN(C)C)cc1 | 73.2% | 104% | 91.2% | 99.2% | -46.9% (active) | 72% | 80.6% | 57.8% | 61.7% | -59.2% (active) | 62.3% | -4.72% (active) | 37.1% | 74.1% | 85.6% | 97.2% | 66.7% | 71.3% | –
3 | COc1ccc(OC)c(/C=C2\COc3ccc(O)c(O)c3C2=O)c1 | 48.9% | 85.2% | 54.3% | 30.2% | 4.53% (active) | 56.7% | -33.4% (active) | 48.1% | 22.4% | 95.3% | 3.87% (active) | 5.87% (active) | -5.32% (active) | 9.33% (active) | 15.9% | 78.4% | -23.1% (active) | 49.4% | –
4 | C=CCO[C@H]1CO[C@H]2[C@@H]1OC[C@@H]2Oc1ccc(Nc2ccnc(Nc3ccc(O[C@H]4CO[C@H]5[C@@H]4OC[C@@H]5OCC=C)c(Cl)c3)n2)cc1Cl | -47.8% (active) | 86.7% | -56.6% (active) | -25.5% (active) | -74% (active) | 83.3% | -29.9% (active) | -60.7% (active) | -88.2% (active) | 29.2% | -50.2% (active) | -32.4% (active) | -95.8% (active) | -92.8% (active) | -61.6% (active) | -77.8% (active) | -87.5% (active) | 107% | –
5 | COc1ccc(-c2nc3sccn3c2/C=C/C(=O)c2c[nH]c3ccccc23)cc1 | 73.2% | 66.8% | 63.6% | 71.7% | 70.2% | -5.53% (active) | 55.6% | 54.1% | 78.8% | 102% | 57.3% | 78.9% | 69.8% | 32.7% | 61.3% | 78.5% | 82.7% | 87.2% | –
6 | COc1cc(/C=C/c2nc(Nc3ccc(S(=O)(=O)Nc4cc(C)on4)cc3)c3ccccc3n2)ccc1O | 74.3% | 85.8% | 87.8% | 78.8% | 65.5% | 83.9% | 42.4% | 75.3% | 94.4% | 106% | 92.2% | 17.8% | 62.6% | 62.8% | 76.1% | 70.8% | 61.9% | 83.2% | –
7 | Cn1cc(-c2ccc3ncc(-c4ccc(CC(=O)Nc5cc(C(C)(C)C)nn5C)cc4)cc3c2)cn1 | 7.05% [30 µM] (active) | 11.5% [30 µM] | 15% [30 µM] | 17.6% [30 µM] | 8.3% [30 µM] (active) | 31.6% [30 µM] | -2.49% [30 µM] (active) | 17.8% [30 µM] | 39.6% [30 µM] | 5.26% [30 µM] (active) | 18.1% [30 µM] | 7% [30 µM] (active) | -0.381% [30 µM] (active) | 36% [30 µM] | 25.3% [30 µM] | 12.2% [30 µM] | 19.3% [30 µM] | 7.37% [30 µM] (active) | –
8 | COc1cc(NC(=O)c2cccc(-c3cc(=O)c4c(OC)c(OC)c(OC)cc4o3)c2)cc(OC)c1OC | 48.8% | 58.5% | 69.5% | 37.5% | 30% | 24.7% | 34.7% | 43.5% | 31.8% | 44.3% | 54.3% | 27.6% | 56.4% | – | 67.1% | 45% | 52.6% | 52.8% | 53.2
